Screening results: PubChem, The Scripps Research Institute Molecular Screening Center
An excerpt weighted towards active compounds, which were near 4.5% of everything screened.
hcDAF12 agonist – H. contortus DAF-12 nuclear receptor activators, primary screen, cell-based, luminescence, HEK293, lit1-tk-luc reporter | HEK293 hcDAF-12 lit1-tk-luc reporter; 0% DMSO, 100% Δ7-dafachronic acid | activation, % at 6.8 µM | 1.4% of 370,000 active;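 active means activation above the mean of all tested compounds plus 3 SD, cut at about 5.5% in these data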;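 further: 100% = response to 3 µM Δ7-dafachronic acid high control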
DAX1 inh-1 – DAX1 (NR0B1) inhibitors, primary screen, cell-based, HEK293, Gal4-DAX1, luciferase luminescence; inhibition, % at 6.75 µM; AID 504766, 2011; HEK293 Gal4-DAX1 luciferase reporter; Nuclear receptor subfamily 0 group B member 1 (Homo sapiens), P51843; 0.99% of 340,000 active;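 active means inhibition above the mean over all tested compounds plus 3 SD, cut at about 4.2% in these data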;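 further: 0% = DAX1-transfected cells with DMSO and 100% = empty-vector control cells with DMSO; inhibition shows as a rise in luminescence from relieved DAX1 repression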
Target sequence (P51843 207-470 limits assumed): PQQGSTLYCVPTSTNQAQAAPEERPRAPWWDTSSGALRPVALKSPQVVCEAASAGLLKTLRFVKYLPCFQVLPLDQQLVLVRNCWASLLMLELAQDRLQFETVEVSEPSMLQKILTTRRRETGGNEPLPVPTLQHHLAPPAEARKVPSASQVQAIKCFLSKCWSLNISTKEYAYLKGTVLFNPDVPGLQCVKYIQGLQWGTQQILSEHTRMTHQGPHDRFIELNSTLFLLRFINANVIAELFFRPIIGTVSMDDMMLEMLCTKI
hgDAF-12 ag – H. glycines DAF-12 receptor agonists, primary screen, cell-based, luminescence, HEK293, GAL4 fusion, UAS-luciferase; HEK293 GAL4-hgDAF12 UAS-luciferase reporter, agonist luminescence; normalized to butyrate control; activation, % at 6.8 µM; 1.8% of 370,000 active;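 active means activation above a cutoff set at the mean of all screened compounds plus 3 SD, cut at about 10% in these data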;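 further: 0% = DMSO wells and 100% = sodium butyrate wells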
GAA850 FXN act – FXN promoter activators, primary screen, cell-based, luciferase luminescence, HEK293 lucGAA850. activation, % at 6 µM. HEK293 lucGAA850 FXN promoter luciferase reporter, 24 h; percent of 10 µM SAHA response. 0.56% of 360,000 active. AID 540364, 2011;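 active means activation above the average of all compounds screened plus 3 SD, cutoff fixed separately per campaign, cut at about 7.5% in these data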;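 further: 0% = DMSO wells and 100% = 10 µM SAHA wells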
ssDAF12 agonist – S. stercoralis DAF-12 nuclear receptor activators, primary screen, cell-based, luminescence, HEK293, GRIP1 co-expression, lit1-tk-luc; HEK293 ssDAF-12/GRIP1 lit1-tk-luc reporter; % of 3 µM dafachronic acid response; activation, % at 6.8 µM; 1% of 370,000 active; AID 652126, 2013;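 active means activation above the mean over all tested compounds plus 3 SD, cut at about 0.9% in these data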;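 further: 0% = DMSO-only wells and 100% = 3 µM delta7-dafachronic acid wells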
DAX1 inh-2 – DAX1 (NR0B1) inhibitors on StAR promoter, primary screen, cell-based, luminescence, SF-1 (NR5A1), full-length DAX-1; HEK293T StAR-luciferase reporter, SF-1/DAX-1 repression relief; inhibition, % at 6.8 µM; 1.1% of 370,000 active; AID 652010, 2013;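 active means inhibition above the mean over all tested compounds plus 3 SD, cut at about 3.6% in these data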;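 further: 0% = DAX-1 cells with DMSO and 100% = cells lacking DAX-1 with DMSO; higher inhibition means more luminescence from relief of DAX-1 repression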
GAA30 FXN cntr – GAA30 FXN promoter activators, confirmation, counter-screen for GAA850 frataxin promoter activator project, cell-based, luminescence, HEK293, lucGAA30, triplicate | HEK293 lucGAA30 FXN promoter luciferase, 24 h; DMSO = 0%, 5 µM ipriflavone = 100% | activation, % at 6 µM | 66% of 1,900 active | shares compounds with GAA850 FXN act;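 active means mean activation above the mean of solvent-only control wells plus 3 SD, cut at about 22% in these data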;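 further: counterscreen of GAA850 promoter hits where activity marks nonselective or luminescence artifacts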
GAA850 confirm – FXN GAA850 promoter activators in reporter cells, confirmation, cell-based, luminescence, HEK293 lucGAA850, triplicate; HEK293 lucGAA850 FXN promoter luciferase reporter, 24 h; 100% = activation by SAHA; activation, % at 6 µM; 86% of 1,900 active; shares compounds with GAA850 FXN act;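 active means mean activation above a set limit taken from the primary screen, cut at about 8% in these data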;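 further: 0% = DMSO wells and 100% = 10 µM SAHA wells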
DAX1 inh confirm – DAX1 (NR0B1) inhibitors relieving SF-1 repression, confirmation, cell-based, luminescence, HEK293T, full-length DAX-1, SF-1 activated StAR promoter | HEK293T StAR-promoter luciferase reporter, SF-1/DAX-1 repression | 87% of 2,400 active | shares compounds with DAX1 inh-2 | inhibition, % at 6.8 µM;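 active means inhibition above the average of every tested compound plus 3 SD, cut at about 3.8% in these data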;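 further: 0% = DAX-1 cells with DMSO and 100% = no DAX-1 control cells with DMSO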
SF1 mutant ctr – StAR reporter signal changes without DAX1, counter-screen for DAX1 inhibitor project, cell-based, luminescence, AF-2 mutant SF-1, transactivation; AID 652136, 2013; HEK293 StAR-luciferase, SF-1 AF2 mutant; shares compounds with DAX1 inh-2; inhibition, % at 6.8 µM; 78% of 2,400 active;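 active means inhibition above the mean of all tested compounds plus 3 SD, cut at about 3% in these data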;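 further: 0% = DAX-1 transfected cells with DMSO and 100% = cells without DAX-1 with DMSO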
LXR ag – LXR agonists, Gal4 luciferase reporter, confirmation, counter-screen for hcDAF-12 agonist project, cell-based, luminescence, HEK293, H. contortus campaign; shares compounds with hcDAF12 agonist; HEK293 Gal4-LXR tk-luc reporter, 24 h; normalized: DMSO 0%, positive control 100%; activation, % at 6.8 µM; 3,400 tested, under 10 active;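 active means mean percent activation of the reporter above a cutoff set as the average over tested compounds plus their standard deviation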
hcDAF12 conf – H. contortus DAF-12 receptor agonists, confirmation, cell-based, luminescence, HEK293, lit1-tk-luc, triplicate; shares compounds with hcDAF12 agonist; HEK293 hcDAF-12 lit1-tk-luc reporter; % of Δ7-dafachronic acid response; activation, % at 6.8 µM; 61% of 3,400 active; AID 743032, 2013;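 active means mean activation across triplicate tests above the threshold derived from the earlier primary screen, cut at about 5.5% in these data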;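 further: 0% = DMSO only wells and 100% = 3 µM Δ7-dafachronic acid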
hgDAF12 ag – H. glycines DAF-12 receptor agonists, confirmation, cell-based, luminescence, HEK293, GAL4-LBD fusion; shares compounds with hgDAF-12 ag; HEK293 GAL4-hgDAF12 luciferase reporter, agonist mode; percent of butyrate response; activation, % at 6.8 µM; 80% of 3,300 active;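 active means mean activation over triplicate wells above the hit cutoff derived from the earlier primary screen, cut at about 11% in these data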;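 further: 0% = DMSO low control and 100% = 2 mM sodium butyrate high control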
LXRb DAF12 ctr – LXR agonists, Gal4 luciferase reporter, confirmation, counter-screen for hgDAF-12 agonist project, cell-based, luminescence, HEK293, H. glycines campaign; shares compounds with hgDAF-12 ag; 24 h; activation, % at 6.8 µM; 3,300 tested, under 10 active; AID 743051, 2013;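 active means mean activation of the triplicate above a set limit carried over from the primary screen, none filed active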
* marks the source's active call; other numbers are inactive results; / = not tested or not shown; + = active, no number.

SMILES | hcDAF12 agonist | DAX1 inh-1 | hgDAF-12 ag | GAA850 FXN act | ssDAF12 agonist | DAX1 inh-2 | GAA30 FXN cntr | GAA850 confirm | LXR ag | hcDAF12 conf | hgDAF12 ag | LXRb DAF12 ctr | others
Cc1cc(=O)[nH]c(SCC(=O)Nc2ccc(S(=O)(=O)N3CCCCC3)cc2)n1 | 0 | 1 | -1 | 0 | -2 | 0 | / | / | / | / | / | /
CCCCNC(=O)NCC1CCN(Cc2ccc(OC)cc2)CC1 | -1 | / | -1 | / | -2 | 0 | / | / | / | / | / | /
CCOc1ccc(CNC(=O)C2CCCN(S(=O)(=O)N3CC(C)CC(C)C3)C2)cc1OC (stereo unspecified) | -2 | -1 | 3 | 1 | -1 | -1 | / | / | / | / | / | /
C=CCn1c(C)cc(C(=O)CN2NS(=O)(=O)c3ccccc3C2=O)c1C | 8.8* | 5.4* | 15* | 7.7* | 1.8* | 3 | 13 | 32* | 0 | 5.8* | 5 | 0
O=C(NCCCN1CCOCC1)c1cc(-c2ccccc2)on1 | 3 | 3 | 26* | 17* | -1 | 1 | 101* | 56* | / | / | 27* | 0
